High-throughput results deposited in PubChem by several laboratories.
Shown are actives, neighbours in structure and some others; about 2.1% of the full set was active somewhere.
Arbovirus inh = antivirals against arbovirus infection; arbovirus infection cell-based antiviral screen; inhibition, % at 10 µM; hit rate 0.37% among 200,000; AID 1251; in the data active = inhibition above about 30%
HSV replic up = HSV replication enhancement | hit rate 0.005% among 220,000 | HSV replication augmentation in cells, fold increase | maximum fold increase; in the data active = maximum fold increase above about 1.5; inconclusive = no clear call, values can overlap the other calls; tested in PC3 cells
Calpain2 inh = inhibitors of pig calpain II | hit rate 0.37% among 220,000 | inhibition, % at 16 µM | purified calpain II, fluorogenic peptide substrate, 30 min;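 active = inhibition above about 50%, limit read from the data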
ROMK primary = modulators of human ROMK potassium channel | AID 1918 | hit rate 2% among 130,000 | Tet-inducible ROMK, thallium flux fluorescence; actives lie on both sides | B-score at 10 µM;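 active = signal ratio slope over the read window, or its plate-corrected B-score, at least 3 SD from the plate mean, either direction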;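 also: B-score of the F/F0 ratio slope over 7 to 12 s after thallium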
Target sequence (P48048 whole entry, looked up): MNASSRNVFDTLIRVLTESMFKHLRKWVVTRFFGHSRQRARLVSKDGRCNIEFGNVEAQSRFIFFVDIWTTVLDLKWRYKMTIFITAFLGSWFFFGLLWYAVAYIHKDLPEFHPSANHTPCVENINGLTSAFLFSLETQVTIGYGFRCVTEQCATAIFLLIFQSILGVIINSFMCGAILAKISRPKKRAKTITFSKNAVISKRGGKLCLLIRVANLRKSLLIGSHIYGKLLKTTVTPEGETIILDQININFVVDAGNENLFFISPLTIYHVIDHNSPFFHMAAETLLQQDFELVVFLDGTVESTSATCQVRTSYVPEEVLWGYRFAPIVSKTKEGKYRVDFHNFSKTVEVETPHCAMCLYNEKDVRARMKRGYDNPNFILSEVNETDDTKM
HMGR II inh = E. faecalis class II HMG-CoA reductase inhibition; purified E. faecalis HMGR, NADPH absorbance 340 nm kinetic; inhibition, % at 10 µM; hit rate 0.41% among 190,000; AID 1066;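 active = inhibition above a set limit, the median over all tested compounds plus 3 SD, cut at about 9.5% in these data; inconclusive = no clear call, values can overlap the other calls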;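 also: enzyme runs in reverse so mevalonate oxidation gives rising NADPH absorbance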
Large screens that a line does not name were inactive.

CC(C)(CO)NC(=O)CC1C(=O)NCCN1CC(c1ccccc1)c1ccccc1 (configuration not stated)	HMGR II inh 10
CCCCn1c(=S)[nH]c2c(oc3ccc(Cl)cc32)c1=O	ROMK primary 4.81
O=C(O)CC(Cc1ccc(Cl)cc1)C(=O)Nc1ccc([N+](=O)[O-])cc1 (configuration not stated)	Calpain2 inh 69.3
Cc1c(C(=O)O)c(C(=O)O)nc2ccc(N3CCOCC3)cc12	none
O=C(N/N=C/c1ccsc1)c1cc(-c2cccs2)nc2ccccc12	none
Cc1[nH]c2ccc(F)cc2c1CCN(Cc1cccnc1)C(=S)Nc1ccccc1	none
Cc1ccc(S(=O)(=O)N(C)CCCC(=O)NC(C)(C)CO)cc1	none
COc1ccc(OCc2csc(N)n2)cc1	none
Cc1sc2nc[nH]c(=S)c2c1-c1ccccc1	ROMK primary 6.4
O=C(OCC(=O)N1CCCCC1)c1cc(NS(=O)(=O)c2ccc(Cl)c([N+](=O)[O-])c2)ccc1O	none
CC(=NCCc1c(C)[nH]c2ccc(OCc3ccccc3)cc12)C1=C(O)CC(c2ccccc2)CC1=O (configuration not stated)	HMGR II inh 12.6
NS(=O)(=O)c1ccc(CCNCc2cc(Br)ccc2OCc2ccccc2F)cc1	Calpain2 inh 52.6
CCN1CCN(c2ccc(NC(=O)c3cccc(F)c3)cc2Cl)CC1	HMGR II inh 10
CN(C)/C=C1\C(=O)N(C)N=C1C(F)(F)F	none (no result: ROMK primary)
O=C(c1cccc(C(=O)N2CCN(c3ccccc3)CC2)c1)N1CCN(c2ccccc2)CC1	none
c1csc(-c2nnc(N3CCOCC3)c3ccccc23)c1	HMGR II inh 11.3
COCCn1c(SCc2nc3scc(-c4ccc(Cl)cc4)c3c(=O)[nH]2)nnc1-c1cccc(C)c1	Arbovirus inh 32.5 (no result: ROMK primary)
CN1CC=C2C(C#N)=C(N)C(C#N)(C#N)C(c3ccsc3)C2C1 (configuration not stated)	none (no result: HSV replic up, ROMK primary)
CC(OC(=O)c1ccccc1Nc1ccc(SC(F)F)cc1)C(N)=O (configuration not stated)	Calpain2 inh 68.2
C[C@H]1CC[C@H]2C(=O)N3[C@H](c4ccccc4Br)[C@@H](C)CC[C@H]3C(=O)N2[C@@H]1c1ccccc1Br	ROMK primary -4.29 (no result: HSV replic up)
COc1ccc(OCC(=O)Nc2cccc(NC(=O)c3ccco3)c2)cc1	none
O=C(Nc1ccccc1C(=O)NCc1ccccc1)c1ccccc1Br	none (no result: ROMK primary)
S=c1[nH]cnc2scc(-c3ccc(Br)cc3)c12	none
CCOC(=O)C1CCCN(C(=O)CSc2ccc(NC(C)=O)cc2)C1 (configuration not stated)	Calpain2 inh 63
Cc1ccc(N2C(=O)C3CC(c4ccccc4)=C4C5C=CC(C6C(=O)N(c7ccc(C)cc7C)C(=O)C56)C4C3C2=O)c(C)c1 (configuration not stated)	none
COc1cc(S(=O)(=O)Nc2ccccc2C)ccc1NC(=O)c1ccncc1	HMGR II inh 16
COc1ccc(/C=N/OC(=O)c2ccc(Cl)cc2)c(Cl)c1OC	none (no result: Arbovirus inh, ROMK primary, HMGR II inh)
COC(=O)[C@@]1(Cc2ccc(F)cc2)[C@H]2c3cc(C(=O)N4CCCC4)n(CCO)c3C[C@H]2CN1C(=O)c1ccccc1	none
CCOC(=O)C1=C(COc2ccc(C)cc2)NC(=O)NC1c1cc(C)ccc1C (configuration not stated)	none (no result: ROMK primary)
CCOC(=O)c1ccc(N2CCN(C(C)=O)CC2)c(NC(=O)c2cccnc2)c1	none
COc1cc2[nH]c(Cl)c([N+](=O)[O-])c2cc1OC	none (no result: Arbovirus inh, ROMK primary, HMGR II inh)
CN(C)C(=O)CSc1n[nH]c(=O)[nH]c1=O	HMGR II inh 19.7
O=S(N1CCc2ccccc21)C12CC3CC(CC(C3)C1)C2 (configuration not stated)	Calpain2 inh 102.8
c1ccc(CN2CCN(c3ncnc4c3[nH]c3ccccc34)CC2)cc1	ROMK primary -3.7
O=C(Cc1cccs1)N1CCN=C1SCc1ccc(Br)cc1	none
O=C(CSc1nnc(NC(=O)c2c(F)cccc2F)s1)Nc1ccc(F)cc1	Arbovirus inh 36.9
Cc1ccc(N2C(=O)C3CC(c4ccccc4)=C4C5C=CC(C6C(=O)N(c7ccc(C)cc7)C(=O)C56)C4C3C2=O)cc1 (configuration not stated)	Arbovirus inh 33.0
Cc1ccc(C(=O)NC(=S)Nc2cccc(-c3nc4ccccc4s3)c2)cc1	HMGR II inh 10.2 (no result: ROMK primary)
C=CCNc1ccc(N2C(=O)C3CCC(C)CC3C2=O)cc1[N+](=O)[O-] (configuration not stated)	Calpain2 inh 67.0
COc1cc(S(=O)(=O)Nc2ccc(C)cc2)ccc1NC(=O)c1ccncc1	none
CCN1CCN(C(=O)CN(c2cc(OC)ccc2OC)S(C)(=O)=O)CC1	none (no result: ROMK primary)
O=C(CCCCCN1C(=O)c2ccccc2C1=O)Nc1ccc(S(=O)(=O)N2CCCCC2)cc1	Calpain2 inh 53.4
COc1ccccc1NC(=O)CN1CCC(n2c(C)nc3cc(F)ccc32)CC1	Arbovirus inh 32.6 (no result: ROMK primary)
CCOc1ccccc1NC(=O)NCc1ccco1	none (no result: Arbovirus inh, ROMK primary, HMGR II inh)
CN(c1ccccc1)c1ccc(/C=C(\C#N)c2nnc3n2CCCCC3)cc1[N+](=O)[O-]	none (no result: ROMK primary)
Cc1ccc(-c2cc(-c3ccccc3)no2)c(O)c1	Arbovirus inh 35.8 (no result: ROMK primary)
Cc1ccc(S(=O)(=O)N2CCCCC2)cc1NC(=O)COC(=O)c1ccccc1F	none
COCCNC(=O)C(c1ccccc1C)N(C(=O)Cn1nnc2ccccc21)c1cccnc1 (configuration not stated)	HMGR II inh 15.0
Cc1ccc(NC(=O)c2cncc(Br)c2)c(O)c1	Arbovirus inh 38.9
COc1n[nH]c(C(=O)NCc2ccccc2)c1[N+](=O)[O-]	HMGR II inh 12.1
CCN(CC)CCCn1c(=S)[nH]c2ccccc2c1=O	none (no result: ROMK primary)
S=C1Cc2ccccc2N1	Calpain2 inh 55 (no result: Arbovirus inh, HMGR II inh)
CC(C)N(Cc1nc(-c2ccccc2)no1)C(=O)CCCN1C(=O)c2ccccc2C1=O	Calpain2 inh 64.4 (no result: ROMK primary)
CC1=NOC(=O)/C1=C\c1ccc(-c2cccc(Cl)c2)o1	none (no result: ROMK primary)
Cn1c(=O)[nH]c(=O)c2c1nc(SCCN1CCOCC1)n2CCCc1ccccc1	none (no result: ROMK primary)
O=C(c1ccc(F)cc1)C1CCN(C(=S)NCC2CCCO2)CC1 (configuration not stated)	HMGR II inh 12
CCn1nc(C(=O)OCC(=O)c2c[nH]c3ccccc23)c2ccccc2c1=O	Calpain2 inh 55.9
O=c1/c(=C\c2cccnc2)sc2nc3ccccc3n12	none (no result: ROMK primary)
O=S(=O)(Nc1ccc(-n2cccc2)cc1)c1ccc(Cl)cc1Cl	Calpain2 inh 65.3 (no result: ROMK primary)
CC(C)(C)C(=O)Nc1cc(C(F)(F)F)ccc1-n1ccnc1	HMGR II inh 13
O=C(O)CC1(CC(=O)Nc2ccc(F)c(Cl)c2)CCCCC1	none (no result: Arbovirus inh, ROMK primary, HMGR II inh)
COc1ccc(C2=NOC(C(=O)NCc3ccccn3)C2)cc1 (configuration not stated)	none (no result: ROMK primary)
O=C(NNS(=O)(=O)c1ccc2ccccc2c1)C1CCN(Cc2ccccc2)CC1	none (no result: HSV replic up, ROMK primary)
CC(C)Cn1c(N)c(C(=O)COC(=O)CC23CC4CC(CC(C4)C2)C3)c(=O)n(C)c1=O	Calpain2 inh 70.8
CC(C)(C#CCN1CCCCC1)OCCOC(c1ccccc1)c1ccccc1	none (no result: ROMK primary)
COc1ccc(N2C(=S)NC3N2C(=S)NC3(C)c2ccccc2)cc1 (configuration not stated)	none
CC(C)Cn1c2c(c(O)c(C(=O)Nc3nccs3)c1=O)CCCC2	Arbovirus inh 37 (no result: HSV replic up, ROMK primary)
N#CC1=C(N)NC(SCC(=O)Nc2ccc(Br)cc2)=C(C#N)C12CCCCC2	none
COCCCNC1=C(Cl)C(=O)c2ccccc2C1=O	none (no result: Arbovirus inh, ROMK primary, HMGR II inh)
N#CCc1c(C#N)c(N)nc(Nc2ccccc2)c1C#N	none (no result: Arbovirus inh, ROMK primary, HMGR II inh)
